Results filed as inconclusive are left out. The source made the active and inactive calls. The calls were made as follows: active = hit-call score of the fitted dose curve at least 0.9, where 1 is the maximum; inconclusive = response in the unintended direction; inactive = score below 0.9.

For orientation: AC50 means the midpoint of the concentration-response curve, whichever way the signal moves.

For this assay, the target named is Estrogen receptor (Homo sapiens) (UniProt P03372). The assay can be described thus: ERF_US_NR_hESR1: Eurofins (ERF) Nuclear Receptor (NR) Cell Based Protein-Protein Interaction LeadHunter Assay for human Estrogen Receptor alpha (ERa) Agonism. The protocol: ERF_US_NR_hESR1 is a cell-based, single-readout assay that uses extracted gene-proteins in a cell-line assay. Measurements were taken 5 hours after chemical dosing in a 384-well plate. See ERalpha Human Estrogen NHR Cell Based Agonist Protein-Protein Interaction Assay, DiscoverX.ERF_US_NR_hESR1 is an assay component calculated from the ERF_US_NR_hESR1 assay. It is designed to […].Data from the assay component ERF_US_NR_hESR1 was analyzed at the assay endpoint, ERF_US_NR_hESR1, in the positive analysis fitting direction relative to DMSO as the negative control and baseline of activity. Using a type of binding reporter, gain-of-signal activity can be used to understand changes in binding as they relate to gene ESR1. To generalize the intended target to other relatable targets, this assay endpoint is annotated to the nuclear receptor intended target family, where the subfamily is steroid.
Estrogen receptor (Homo sapiens), sequence (P03372 whole entry, looked up): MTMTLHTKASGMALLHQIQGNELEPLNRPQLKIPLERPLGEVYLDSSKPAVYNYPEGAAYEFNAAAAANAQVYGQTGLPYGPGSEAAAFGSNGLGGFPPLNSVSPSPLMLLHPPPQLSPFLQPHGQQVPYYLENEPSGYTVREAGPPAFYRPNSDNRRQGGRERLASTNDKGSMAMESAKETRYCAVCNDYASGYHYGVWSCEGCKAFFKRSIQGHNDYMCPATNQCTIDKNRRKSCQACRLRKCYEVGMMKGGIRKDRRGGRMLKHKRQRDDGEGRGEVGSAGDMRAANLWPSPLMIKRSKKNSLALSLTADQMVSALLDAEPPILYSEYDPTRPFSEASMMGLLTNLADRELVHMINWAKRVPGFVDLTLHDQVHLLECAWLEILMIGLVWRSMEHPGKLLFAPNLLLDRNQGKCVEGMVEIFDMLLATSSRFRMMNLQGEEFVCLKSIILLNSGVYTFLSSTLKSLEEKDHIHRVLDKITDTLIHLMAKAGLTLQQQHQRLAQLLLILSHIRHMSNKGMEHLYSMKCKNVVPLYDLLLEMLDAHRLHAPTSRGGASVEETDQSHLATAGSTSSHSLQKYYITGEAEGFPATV
Cells were seeded in a total volume of 20 uL into white walled, 384-well microplates and incubated at 37C overnight prior to testing. Briefly, intermediate dilution of sample stocks was performed to generate 5X sample in assay buffer. 5 uL of 5X sample was added to cells and incubated at37C for 300 minutes. Final assay vehicle concentration was 1%. The results are expressed as a percent efficacy of the control ligand.
Turning to `FC(F)(I)C(F)(F)C(F)(F)C(F)(F)I`, the call was inactive.
For the molecule `OCC(F)(F)C(F)(F)C(F)(F)C(F)(F)C(F)(F)C(F)(F)C(F)(F)C(F)(F)CO`, the AC50 was 17.1 µM (active).
`O=P(O)(O)OCCC(F)(F)C(F)(F)C(F)(F)C(F)(F)C(F)(F)C(F)(F)F`: the result was inactive.
On to `NC(=O)C(F)(F)C(F)(F)C(F)(F)C(F)(F)C(F)(F)C(F)(F)C(F)(F)F`, for which the molecule was called inactive.
In the case of `OCCC(F)(F)C(F)(F)C(F)(F)C(F)(F)C(F)(F)C(F)(F)F`, the molecule was classed as inactive.
For the molecule `O=C(O)C(F)(OC(F)(F)C(F)(OC(F)(F)C(F)(F)C(F)(F)F)C(F)(F)F)C(F)(F)F` (stereo not drawn), the outcome was inactive.
As for `C=CC(=O)OCC(F)(F)C(F)(F)C(F)(F)C(F)(F)C(F)(F)C(F)(F)C(F)(F)C(F)F`, the molecule was classed as inactive.
Take `OCC(F)(F)C(F)(F)C(F)(F)C(F)(F)C(F)(F)C(F)(F)CO`: the AC50 is 25.3 µM (active).
Consider `N=C(N)C(F)(F)C(F)(F)C(F)(F)C(F)(F)C(F)(F)C(F)(F)C(F)(F)F`, for which the molecule was called inactive.
Take `OCCC(F)(F)C(F)(F)C(F)(F)C(F)(F)C(F)(F)C(F)(F)C(F)(F)C(F)(F)F`: the outcome was inactive.
In the case of `FC(F)(F)C(F)(F)C(F)(F)C(F)(F)C(F)(F)C(F)(F)I`, the result was inactive.
On to `FC(F)(I)C(F)(F)C(F)(F)C(F)(F)C(F)(F)C(F)(F)I`, for which the AC50 is 12.1 µM (active).
With `FC(F)(F)C(F)(F)C(F)(F)C(F)(F)CCI`, the outcome was inactive.
